KCNQ2 enhance = KCNQ2 (rat) channel potentiation; O88943; CHO-K1 KCNQ2, FluxOR thallium flux fluorescence; stronger effect = higher value; B-score at 10 µM; 310,000 tested, 0.54% active;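 active = fluorescence ratio B-score at least 3 SD of library B-scores, with initial fluorescence B-score within 3 of them, cut at about 5.3 in these data; same plate scores as AID 2156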;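 note: B-score of peak minus minimum over baseline fluorescence ratio after K+ and Tl+ stimulus; positive B-score means potentiation of KCNQ2 with more thallium influx and brighter signal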
Target sequence (O88943 whole entry, looked up): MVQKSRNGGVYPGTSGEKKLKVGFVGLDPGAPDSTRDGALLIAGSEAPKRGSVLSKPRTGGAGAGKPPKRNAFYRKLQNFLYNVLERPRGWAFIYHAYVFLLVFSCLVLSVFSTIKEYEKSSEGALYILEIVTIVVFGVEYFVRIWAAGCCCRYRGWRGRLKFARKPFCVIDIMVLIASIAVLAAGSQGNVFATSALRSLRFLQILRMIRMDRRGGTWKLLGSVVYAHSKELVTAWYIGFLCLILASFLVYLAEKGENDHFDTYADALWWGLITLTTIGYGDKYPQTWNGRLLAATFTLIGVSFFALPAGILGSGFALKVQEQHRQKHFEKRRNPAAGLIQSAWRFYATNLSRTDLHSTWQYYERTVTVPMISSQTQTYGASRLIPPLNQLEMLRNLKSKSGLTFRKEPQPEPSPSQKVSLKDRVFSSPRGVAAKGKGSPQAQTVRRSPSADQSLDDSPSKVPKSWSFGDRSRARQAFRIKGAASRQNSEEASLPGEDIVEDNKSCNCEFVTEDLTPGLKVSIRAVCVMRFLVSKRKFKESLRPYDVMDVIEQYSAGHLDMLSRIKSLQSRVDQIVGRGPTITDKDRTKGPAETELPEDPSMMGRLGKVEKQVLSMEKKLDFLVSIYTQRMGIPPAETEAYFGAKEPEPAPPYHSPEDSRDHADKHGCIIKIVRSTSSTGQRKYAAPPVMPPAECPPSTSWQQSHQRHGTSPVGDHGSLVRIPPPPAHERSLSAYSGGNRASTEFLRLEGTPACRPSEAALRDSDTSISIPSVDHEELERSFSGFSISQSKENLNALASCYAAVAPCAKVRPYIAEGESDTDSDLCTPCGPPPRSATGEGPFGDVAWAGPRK
KCNQ2 block = inhibitors of rat KCNQ2 potassium channel; O88943; CHO-K1 KCNQ2, FluxOR thallium flux, 20 min; stronger effect = lower value; B-score at 10 µM; 310,000 tested, 1.1% active; AID 2156;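 active = fluorescence ratio B-score at most minus 3 library SDs, with starting brightness B-score within 2 library SDs, cut at about -5.5 in these data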
Each line names hits and unclear results; the compound was inactive in the other large screens. Compounds with a hit are over-represented: about 1.6% of the library has one in this group of screens.

Cc1ccc(O)c(Nc2nc(-c3ccccc3)nc3ccccc23)c1	none
Cc1ccc2c(c1)C(c1ccc(F)cc1)N(C(=O)c1ccccc1Br)CC(=O)N2 (stereo not drawn)	none
O=C(Nc1ccc(Br)cc1)/C(=C/c1cccc([N+](=O)[O-])c1)NC(=O)C1CCCCC1	KCNQ2 block -7.7
COc1ccc(C(=O)NC(=S)Nc2ccc(S(N)(=O)=O)cc2)cc1	none
CCS(=O)(=O)N1Cc2ccccc2CC1C(=O)NCC12CC3CC(CC(C3)C1)C2 (stereo not drawn)	KCNQ2 block -7.07
O=C(NCCCN1CCOCC1)c1cc(-c2ccc(Br)cc2)nc2ccccc12	KCNQ2 block -6.8
COC(=O)c1ccc([C@H](NC(=O)c2ccco2)[C@]2(C)C[C@H]2C2CCCCC2)cc1	KCNQ2 block -5.98
CCc1nc2ccccc2c(C(=O)OCC(=O)NC(=O)c2cccn2C)c1C	KCNQ2 block -5.6
Cc1ccc(N2C(=O)c3ccccc3C2=O)nc1	none (no result: KCNQ2 enhance)
O=C(NCC(c1ccco1)N1CCc2ccccc2C1)c1ccc(Cl)c([N+](=O)[O-])c1 (stereo not drawn)	KCNQ2 block -5.8
OCC1(Cc2ccccc2)CCN(C2CCN(c3ccc(F)c(F)c3)CC2)CC1	none
S=C(NCc1ccccc1)Nc1cccc2ccccc12	none
COc1cccc(CN2CCN(C(=O)c3cc(-c4ccccn4)nc4ccc(Cl)cc34)CC2)c1	none (no result: KCNQ2 enhance)
COc1ccc(OC)c(-c2cc(C(=O)N3CCCc4ccccc43)no2)c1	none (no result: KCNQ2 enhance)
Cc1cccc(/C=N/NC(=O)c2c(-c3ccccc3)noc2C)c1O	none (no result: KCNQ2 enhance)
COc1ccccc1CN1CCNC(=O)C1CC(=O)NCc1cn(C)nc1C (stereo not drawn)	none
CN(C[C@H](Cc1ccccc1)N(C[C@@H](CC1CCCCC1)N(CCc1ccccc1)N=O)N=O)N=O	none (no result: KCNQ2 enhance)
Cn1c(=O)c(/C=C/c2ccccc2)nc2ccccc21	none (no result: KCNQ2 enhance)
O=C(NC1CCSc2ccccc21)c1ccc(C(F)(F)F)cc1 (stereo not drawn)	none (no result: KCNQ2 enhance)
CCOc1ccc(S(=O)(=O)Nc2ccc(C(=O)NCC(c3ccco3)N3CCCCC3)cc2)cc1 (stereo not drawn)	none (no result: KCNQ2 enhance)
COc1ccc(C2NC3=C(CCCC3)C(C#N)(C#N)C2(C#N)C#N)cc1 (stereo not drawn)	KCNQ2 block -5.79
COc1cccc(NC(=S)N2CCC(c3ccc(C)cc3)C2)c1 (stereo not drawn)	none (no result: KCNQ2 enhance)
C/C=C/c1ccc(OCC(=O)N(CCOC)c2c(N)n(CCCC)c(=O)[nH]c2=O)c(OC)c1	none (no result: KCNQ2 enhance)
Cc1cccc(N=Cc2cc(Br)cc(Cl)c2O)c1	KCNQ2 enhance 9.3
CCOc1cccc(-c2nc3c(s2)CCc2onc(-c4cccc([N+](=O)[O-])c4)c2-3)c1	none (no result: KCNQ2 enhance)
COc1ccc(CN2CCN(Cc3cccc(Oc4ccccc4)c3)CC2)c(OC)c1OC	KCNQ2 block -7.5
COc1ccccc1CNC(=O)CCC(=O)N1CC(C)Sc2ccccc21 (stereo not drawn)	KCNQ2 block -6.26
COc1ccc(C(=O)NCc2cnn(C)c2C)cc1OC1CCN(C(C)C)CC1	none
c1ccc(N2CCOCC2)c(Nc2nc3ccccc3n3cnnc23)c1	KCNQ2 block -6.3
CCOc1ccccc1NC(=O)CCC(=O)Nc1nnc(C2CCCCC2)s1	none
COc1ccc(Cc2nc(C(=O)Nc3ccc(Cl)cc3)cs2)cc1	KCNQ2 block -5.8
O=C(OCc1ccc([N+](=O)[O-])cc1)c1ccc(N2CCCC2)c([N+](=O)[O-])c1	none (no result: KCNQ2 enhance)
O=C1N[C@@H](Cc2ccccc2)C(=O)N2[C@H]1C[C@]1(Br)c3ccccc3N(S(=O)(=O)c3ccc(F)cc3)[C@H]21	none (no result: KCNQ2 enhance)
Cc1cccc(-n2cc(CN(C)Cc3nccn3C)c(-c3cccc(F)c3)n2)c1	KCNQ2 block -6.7
O=C1NC2=C(C(=O)CCC2)C(c2ccc([N+](=O)[O-])cc2)N1 (stereo not drawn)	none (no result: KCNQ2 enhance)
O=C(c1cc(Cl)ccc1Cl)N1CCN(c2ccccn2)CC1	none (no result: KCNQ2 enhance)
CCC(=O)C1CCCN(C(=O)CCc2nnc(-c3ccc(C(C)=O)s3)o2)C1 (stereo not drawn)	none
O=C(NC(Nc1nc2ccc([N+](=O)[O-])cc2s1)(C(F)(F)F)C(F)(F)F)c1cccnc1	none
CCN(CC(=O)Nc1ccc(NC(C)=O)cc1)C(=O)/C=C/c1ccc2c(c1)OCO2	none (no result: KCNQ2 enhance)
COC(=O)c1ccc(CN2CCCC(C(=O)c3ccccc3OC)C2)cc1 (stereo not drawn)	none (no result: KCNQ2 enhance)
Cn1cc(C(=O)N2CCN(c3cccc(Cl)c3)CC2)c(=O)c2cc(S(=O)(=O)N3CCOCC3)ccc21	none (no result: KCNQ2 enhance)
O=C(c1ccc2ccccc2c1)N1CCN(c2ccccc2)CC1	KCNQ2 block -5.58
O=C(CC12CC3CC(CC(C3)C1)C2)Nc1ccc(C(=O)O)cc1	none (no result: KCNQ2 enhance)
COc1ccc(-c2nnnn2C)cc1S(=O)(=O)Nc1ccc(C)cc1C	none
COc1cccc(NC(=O)c2cccc(C(=O)Nc3cccc(OC)c3)c2)c1	none
C/C(=C\C(=O)c1ccccc1)NNc1nc2ccccc2s1	KCNQ2 block -5.71
O=C(CNC(c1ccccc1)c1ccccc1)Nc1ccccc1F	none (no result: KCNQ2 enhance)
N#Cc1c(NCCN)nc(-c2ccco2)c2c1CCCC2	none (no result: KCNQ2 enhance)
c1ccc2c(c1)nc(N1CCOCC1)c1nncn12	none (no result: KCNQ2 enhance)
CCc1ccc(/C=C2/C(=O)N(C)C(=S)N2CC(=O)OC)s1	KCNQ2 block -5.95
Cc1cccc(N2CCN(S(=O)(=O)c3c(C)[nH]c(C)c3C(=O)N3CCCCC3)CC2)c1C	KCNQ2 block -5.9
O=C(Nc1ccc2c(c1)OCCO2)c1c[nH]c(=O)n(-c2ccc(F)c(Cl)c2)c1=O	none
COc1cccc(-n2sc3c(c2=S)-c2cc(OC)ccc2NC3(C)C)c1	none (no result: KCNQ2 enhance)
CSc1ccc(C(=O)N2CCC(CCC(=O)NCc3ccc(F)cc3)CC2)cc1	none
CCOc1cc(NC(=S)NCC2CCCO2)c(OCC)cc1NC(=O)c1ccccc1C (stereo not drawn)	none
O=C(c1cc2c(s1)-c1ccccc1OC2)N1CCc2ccccc2C1	KCNQ2 block -5.57
COc1ccc(CCNC(=O)C2Cc3ccccc3C(=O)O2)cc1 (stereo not drawn)	none (no result: KCNQ2 enhance)
COc1cccc(OCc2nn3c(=O)c(-c4ccccc4)nnc3s2)c1	none
COc1ccc(CCN(C)C(=O)c2cc(-c3ccccc3)nc3ccccc23)cc1OC	none (no result: KCNQ2 enhance)
Cc1ccc(/C=C/C(=O)N2CCN(c3ncccn3)CC2)o1	KCNQ2 enhance 8.9
COc1cccc(NC(=S)N(Cc2ccccn2)Cc2ccccc2Cl)c1	none (no result: KCNQ2 enhance)
COc1ccc(-c2nn(-c3ccccc3)cc2C(=O)NC(=S)NNC(=O)c2ccncc2)cc1	none (no result: KCNQ2 enhance)
COc1ccc(CCC(=O)NC2CCCc3ccccc32)cc1OC (stereo not drawn)	none
COc1ccc(N2Cc3ccc(C(=O)N/N=C\c4ccc(O)cc4O)cc3C2)cc1	none (no result: KCNQ2 enhance)
O=C(O)c1ccc(NC(=S)NC(=O)c2cncc(Br)c2)cc1	none
CSc1cccc(NC(=O)CN(C)S(=O)(=O)c2cnc[nH]2)c1	none
CC(C)(C)c1ccccc1N=Cc1ccc2ccccc2n1	KCNQ2 block -6.4
CCCCN(C)CCNC(=O)CCn1nc(-c2ccc(C)cc2)ccc1=O	none (no result: KCNQ2 enhance)
CC(C)(C)OC(=O)N1Cc2ccccc2C[C@H]1C(=O)NCC(=O)NCC1CCCO1 (stereo partly drawn)	none
Cc1ccc(CNCC(O)(c2ccccc2)c2ccc(Cl)cc2)cc1 (stereo not drawn)	KCNQ2 block -6.4
N=C1/C(=C/c2cccs2)C(=O)N=C2SN=C(SCc3ccccc3)N12	none
O=c1[nH]c([N+](=O)[O-])nn1C(c1ccccc1)c1ccccc1	none (no result: KCNQ2 enhance)
O=C(Nc1ccccc1Cl)c1ccccc1Cc1ccccc1	none (no result: KCNQ2 enhance)
COc1cc2c(cc1OC)C(C)N(S(=O)(=O)c1cccs1)CC2 (stereo not drawn)	none
COc1cccc(CN2CC(C(=O)NCCOc3cccnc3)CCC2=O)c1 (stereo not drawn)	none (no result: KCNQ2 enhance)
COc1ccc(-c2nc(CS(=O)(=O)CC(=O)NCc3ccccc3Br)c(C)o2)cc1	KCNQ2 block -7.75
Cc1cccn2c(/C=N/OCc3cccc(F)c3)c(-c3ccc(Cl)cc3)nc12	none (no result: KCNQ2 enhance)
